Rows were chosen to be rich in hits. Some 19% of all compounds tested hit in one or more screens of this group.
HepG2 viability: kills HepG2 cells in TGF-b inhibitor counter-screen; HepG2 CAGA-GFP viability, ATP luminescence, 18 h; Potency, µM (series often up to 46.1 µM), usual class: cytotoxic; hit rate 0.76% among 410,000
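CellTiter-Glo luminescence gave cytotoxicity after 18 hours at 37 degrees C. The cells were HepG2 CAGA-GFP in 1% FBS DMEM, stimulated with 500 pg/mL TGF-beta after compound addition. %Activity was normalised to no-cell wells (complete cell-killing) and DMSO (no toxicity), and curves were fitted and classified.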
IL-1B inflam inh: inflammasome signaling inhibition, IL-1 beta readout; hit rate 4.7% among 360,000; activity change, % at 57.5 µM; THP-1 LPS/ATP IL-1B secretion, AlphaLISA, 16 h; hits give low values; AID 743279; in the data active = activity change below about -50%; inconclusive = mostly about -30% to -49%
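THP-1 cells pretreated 1 hr with compounds (up to 57.5 uM final), then stimulated with LPS (250 ng/mL final) plus ATP (1.25 mM final); secreted IL-1B measured by AlphaLISA after 16 hr, decreased signal indicating inhibition.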
DT40 TDP1 CPT: DT40-hTDP1 cell growth loss with CPT; Potency, µM (titrated, usually from 46.2 µM), usual class: inhibitors; hit rate 12% among 420,000; chicken DT40 Tdp1-/-;hTDP1 cells + 20 nM CPT, ATP luminescence, 48 h; AID 686979; note: nearly all actives have a fitted effect of over 55% in size
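Chicken DT40 Tdp1-/- cells complemented with human TDP1, 400 cells/well, exposed to compounds plus 20 nM camptothecin for at least 48 h at 37 C; viability read as ATP content by CellTiter-Glo luminescence.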
TDP1 cell noCPT: qHTS for Inhibitors of human tyrosyl-DNA phosphodiesterase 1 (TDP1): qHTS in cells in absence of CPT. hit rate 15% among 420,000. DT40 Tdp1-/- hTDP1 cells, no CPT, ATP luminescence, 48 h. AID 686978, 2013. Potency, µM (highest dose often 46.2 µM), usual class: inhibitors; note: nearly all actives have a fitted effect of over 55% in size
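Chicken DT40 Tdp1-/- cells stably complemented with human TDP1 were seeded at 400 cells/well with DMSO in place of 20 nM camptothecin. After compound pinning, cells grew at least 48 hr at 37 °C; viability read by CellTiter-Glo luminescence.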
S-ASM inh: human S-ASM enzyme inhibition; P17405; placental ASM, HMU-PC fluorogenic substrate, 60 min; Potency, µM (titrated, usually from 57.5 µM), hits mostly inhibitors; hit rate 0.006% among 340,000; AID 504937
Target sequence (P17405 47-631 limits assumed): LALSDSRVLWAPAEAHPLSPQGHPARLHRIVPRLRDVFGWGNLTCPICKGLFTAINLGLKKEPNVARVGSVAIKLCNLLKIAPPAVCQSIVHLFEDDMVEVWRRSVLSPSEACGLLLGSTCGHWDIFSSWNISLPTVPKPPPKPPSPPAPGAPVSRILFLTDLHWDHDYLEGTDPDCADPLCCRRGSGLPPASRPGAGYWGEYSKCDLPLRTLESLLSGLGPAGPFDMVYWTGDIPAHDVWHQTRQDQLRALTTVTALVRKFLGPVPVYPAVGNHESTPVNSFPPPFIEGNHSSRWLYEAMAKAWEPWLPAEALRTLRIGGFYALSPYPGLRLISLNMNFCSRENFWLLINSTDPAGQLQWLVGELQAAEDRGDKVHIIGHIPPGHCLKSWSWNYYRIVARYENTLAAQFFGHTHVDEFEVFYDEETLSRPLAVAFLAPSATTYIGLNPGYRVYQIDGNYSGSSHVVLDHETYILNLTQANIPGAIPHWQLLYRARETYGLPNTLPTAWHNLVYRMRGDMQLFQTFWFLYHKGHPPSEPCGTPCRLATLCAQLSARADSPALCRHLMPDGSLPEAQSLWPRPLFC
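Fluorogenic HMU-PC substrate (9 uM final) is turned over by placental ASM in 60 min at 37 C after a 10 min compound preincubation. Reaction ended by alkaline stop (pH 10), with fluorescence read at 386/447 nm.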
TGFb SMAD3 inh: inhibitors of TGF-b signaling; hit rate 1.2% among 410,000; HepG2 CAGA-GFP TGF-b/SMAD3 reporter, GFP fluorescence, 18 h; TGF-beta stimulated, 500 pg/mL final; Potency, µM (titrated, usually from 46.1 µM), most hits filed as inhibitors; note: nearly all actives have a fitted effect of over 65% in size
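GFP signal (ex488/em500-530) from TGF-beta-stimulated HEPG2 CAGA-GFP cells, 500 pg/mL final, 18 h at 37 degrees C in DMEM plus 1% FBS, normalized to unstimulated and DMSO-stimulated controls.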
A number is an active result; i = inactive; ? = inconclusive; nt = not tested or not shown; [ ] = dose if it differs, or a comment. Unless noted, calls come from the whole dose curve; as a rule, active = well fitted curve in the direction sought with a large enough effect; inconclusive = small, poorly fitted or top-dose-only effect, or another doubt; inactive = no such curve, though single readings can be large; an effect the other way counts as inactive or inconclusive.

SMILES	HepG2 viability	IL-1B inflam inh	DT40 TDP1 CPT	TDP1 cell noCPT	S-ASM inh	TGFb SMAD3 inh
COc1ccc(-n2c(=O)c3c4c(sc3n(Cc3c(F)cccc3Cl)c2=O)CN(C(C)=O)CC4)cc1OC	i	nt	?	?	nt	i
CCOC(=O)C(C)n1cnc2c(cnn2-c2ccc(Cl)cc2)c1=O (stereo not given)	i	i	?	16µM	i	i
CC1(C(=O)NS(=O)(=O)C2CC2)CCN(C(=O)c2ccc(F)cc2Cl)C1 (stereo not given)	i	i	i	i	nt	i
Cc1ccc(-c2nnc(-c3ccc4c(c3)OCO4)o2)cc1	i	i	i	i	i	i
COC(=O)c1cnn(-c2ccc(F)cc2F)c1/C=N/NC(=S)NC(C)(C)C	i	i	?	?	i	i
CCN(Cc1cnn(C)c1)C(=O)c1cc(COc2ccc3c(c2)CCCC3)on1	i	i	16µM	12µM	i	i
N#Cc1nc(COc2ccc(F)cc2)oc1N1CCC(Cc2ccccc2)CC1	i	?	?	?	i	i
Cn1cc([N+](=O)[O-])c(C(=O)Nc2ccc(Br)cn2)n1	i	-87	i	i	i	?
CCN(CC)CCCC(C)n1c(C)cc(C(=O)NS(=O)(=O)c2ccc(C)cc2)c1C (stereo not given)	i	i	i	i	nt	i
O=C1C=C(Nc2ccc(O)cc2)C(=O)c2ccccc21	11µM	i	15µM	13µM	i	10µM
CC1CN(c2ncnc3c2oc2ccccc23)CC(C)O1 (stereo not given)	i	i	?	20.6µM	i	i
CCc1nnc(NC(=O)CSc2nc(C)c3c(c2C#N)CCCC3)s1	i	i	18µM	18µM	i	i
Cc1ccccc1S(=O)(=O)NC(=O)C1(C)CCN1C(=O)C1CCCCC1 (stereo not given)	i	i	i	i	nt	i
CCCNC(=S)Nc1ccc(Nc2ccccc2)cc1	i	?	?	?	i	i
O=C(/C=C\c1cccs1)c1c(O)ccc2ccc(=O)oc12	i	-83	?	?	i	i
Cn1c(=O)[nH]c(=O)c2c1nc(CN1CCN(c3ccc(F)cc3)CC1)n2CCc1ccccc1	i	i	i	i	i	i
CCOC(=O)C1(Cc2cccc(OC)c2)CCN(Cc2cccnc2)CC1	i	i	?	29µM	i	i
COc1ccc2c(c1)-c1nc(-n3ncc(C(=O)NCc4cccc(C)n4)c3C3CC3)ncc1CC2	nt	nt	i[9.04 µM]	i	nt	nt
CC(C)Oc1ccc(-c2nc3c(C#N)c[nH]n3c2NC2CCCCC2)cc1	i	nt	?	23µM	nt	?
CCOc1ccc(S(=O)(=O)c2c(C(=O)c3ccc(C)c(C)c3)cnc3ccccc23)cc1	i	nt	16µM	15µM	nt	i
OCCOCCn1c(CCNc2nc(-c3ccc(Cl)cc3)cs2)nc2cc(Cl)c(Cl)cc21	i	i	?	?	i	?
Cc1csc(SCC(=O)N(C)C2CCS(=O)(=O)C2)n1 (stereo not given)	i	i	i	i	i	i
NC(=O)CSc1oc(-c2ccco2)nc1S(=O)(=O)c1ccc(Cl)cc1	i	i	i	i	i	?
O=C(CN1CCN(S(=O)(=O)N2CCCCC2)CC1)Nc1ccc(Br)cc1	i	i	?	16µM	nt	i
O=C(N/N=C1/CC2C=CCC12)c1ccco1 (stereo not given)	i	i	?	?	i	i
SMILES	HepG2 viability	IL-1B inflam inh	DT40 TDP1 CPT	TDP1 cell noCPT	S-ASM inh	TGFb SMAD3 inh
COc1ccc(CNC(=O)Cn2c(=O)c3cccn3c3cccnc32)cc1	i	nt	i	i	nt	i
CN1C2=CC=CC=CC2=[N+](C)C12C([N+](=O)[O-])=CC(=[N+]([O-])[O-])C=C2[N+](=O)[O-] (stereo not given)	i	nt	?	2.1µM	i	?
COCCC(=O)N1CCC(Oc2ccc(C(=O)NCCC3=CCCCC3)cc2)CC1	i	i	16µM	?	i	i
COc1cccc(NC(=O)CN(C)C(=O)c2cn(-c3ccccc3)nc2-c2cccs2)c1	i	-52.8	?	?	i	i
COc1ccc(CCNC(=O)c2ccc(Cl)c(S(=O)(=O)N3CCCC3)c2)cc1	i	i	18µM	23µM	i	?
CCOc1ccc(N/C(=N/c2nc(C)cc(C)n2)NC(=O)CC)cc1	i	i	?	?	i	?
O=c1c2oc3ccccc3c2n(Cc2cccc(F)c2)c(=O)n1Cc1ccco1	i	nt	?	?	nt	i
CSc1cccc(NC(=S)Nc2ccc(F)cc2)c1	i	i	23.1µM	?	i	i
CC(C)(C)OC(=O)N1C(=O)[C@](OC(=O)c2ccccc2)(c2ccccc2)c2cccc(F)c21	nt	i	?	?	nt	nt
CCN(CC)CC#Cc1ccc(C)cc1	i	i	i	i	i	i
COc1ccc(OCc2cc(C(=O)NCC(C)(C)N3CCOCC3)no2)c(Cl)c1	i	i	23µM	21µM	i	i
COc1ccc(CN(CC2CCC(C(=O)O)CC2)C(=S)Nc2cc(C)ccc2C)cc1 (stereo not given)	i	i	i	i	i	i
CC(=O)/C=C/c1ccc(C)o1	i	i	16µM	?	i	i
COCCn1c(SCC(=O)N(C(C)C)C(C)C)nnc1-c1cc2ccccc2cc1O	i	i	?	21µM	i	i
Cc1ccccc1CN1C(=O)C(O)(c2c[nH]c3ccccc23)c2cc(Cl)ccc21 (stereo not given)	11µM	nt	16µM	18µM	nt	16µM
CCCCCCCCN1C(=O)[C@H](CC(=O)NCc2cccc3ccccc23)C[C@@]2(C(=O)OCC)CCC=C12	nt	?	?	21µM	nt	nt
COC(=O)c1ccccc1NC(=O)Cn1c(=O)n(Cc2ccccc2)c(=O)c2c(C)c(C)sc21	i	i	i	i	i	i
Cc1ccc(S(=O)(=O)N2CCC(C(=O)Nc3ccccc3N3CCCC3)CC2)cc1C	i	i	i	?	i	?
CCOC(=O)c1[nH]c(C)c(CCC(=O)NCc2ccccc2)c1C	i	nt	i	i	nt	i
CCCCn1c(-c2ccc(C(C)(C)C)cc2)nc2cc3[nH]c(=O)c(C(C)C)nc3cc21	i	i	?	15µM	i	i
CC1(C(=O)NS(=O)(=O)c2cccc(OC(F)F)c2)CCN1C(=O)CCc1cccs1 (stereo not given)	i	i	i	i	nt	i

Compound activity (PubChem BioAssay)
